The record followed here is PubChem BioAssay AID687036 (The Scripps Research Institute Molecular Screening Center, 2013).

In all, about 3,300 compounds went through this assay and about 1,400 (42%) were called active. So high a share suggests a set chosen from earlier hits. Many of the other results were omitted from the sample, so actives are more common in it than they were. Values without a mark were called inactive.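 Rule for the calls: active = mean inhibition across replicates above the hit cutoff derived for the earlier primary screen (cut at about 22% in these data); inactive = the rest.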

For this assay, the target named is Protein arginine N-methyltransferase 1 (Homo sapiens) (UniProt Q99873). Put plainly: PRMT1 methyltransferase inhibitors, confirmation, biochemical, fluorescence polarization, triplicate (AID 687036). The note with it: recombinant His-PRMT1, activity-based probe fluorescence polarization; at 2.79 µM; active compounds read high.
Protein arginine N-methyltransferase 1 (Homo sapiens), sequence (Q99873 whole entry, looked up): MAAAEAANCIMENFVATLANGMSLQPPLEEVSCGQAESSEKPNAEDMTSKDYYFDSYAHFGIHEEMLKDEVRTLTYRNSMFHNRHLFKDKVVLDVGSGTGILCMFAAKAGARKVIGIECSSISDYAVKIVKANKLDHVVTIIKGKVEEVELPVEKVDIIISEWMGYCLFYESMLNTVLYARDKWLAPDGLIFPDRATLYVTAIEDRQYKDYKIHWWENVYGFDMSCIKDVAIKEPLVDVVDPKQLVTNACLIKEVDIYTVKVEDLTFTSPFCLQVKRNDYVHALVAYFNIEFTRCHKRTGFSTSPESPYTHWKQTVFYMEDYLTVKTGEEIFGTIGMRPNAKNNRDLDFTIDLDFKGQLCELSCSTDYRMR
As a reminder, the inhibition is the drop in the measured response relative to a control, in per cent. `COc1ccc(N2C(=O)/C(=C/c3ccco3)C(=O)NC2=S)cc1`: the inhibition was 75.2% (active).

Take `Cc1cc(N2CCNC[C@@H]2C)ccc1N1CC[C@H](O)C1`: the inhibition was 4.59%.

As to `O=C1NC(=O)N(Cc2ccco2)C(=O)/C1=C\c1ccc(-c2ccc(F)cc2)o1`, the inhibition is 52.9% (active).

As for `Cc1cc(/C=C2/C(=O)NC(=O)N(Cc3ccco3)C2=O)c(C)n1-c1ccc(C(=O)O)cc1`, the inhibition is -1.23%.

Regarding `CCOC(=O)CC(SP1(=S)OCC2(CCCCO2)C(C2CCCCO2)O1)C(=O)OCC` (stereo unspecified), the inhibition is 60.2% (active).

Take `O=C1N=c2ccccc2=C/C1=C\c1c(O)[nH]c(=S)[nH]c1=O`: the inhibition was 55.4% (active).
